Shown are actives, neighbours in structure and some others; about 3.9% of the full set was active somewhere.
HIF act: HIF pathway transcriptional activation | U2OS HRE-luciferase reporter, luminescence; normalized: DMSO 0%, desferrioxamine 100% | activation, % at 7.5 µM (by protocol) | actives 0.32% (n = 300,000) | AID 1910;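 active = mean activation of at least 10% of the iron chelator positive control signal, with at least half of replicates also reaching 10%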
PLCg1 inh: PLC-gamma1 (human) inhibition, primary screen | AID 720700 | purified PLC-gamma1, fluorogenic substrate, fluorescence | inhibition, % at 12.2 µM | actives 0.84% (n = 370,000) | P19174; in the data active = inhibition above about 9.5%
PLC-beta3 inh: PLC-beta3 (human) inhibition, primary screen; actives 0.18% (n = 370,000); Purified PLC-beta3, fluorogenic substrate, fluorescence; inhibition, % at 12.2 µM; Q01970; in the data active = inhibition above about 11%;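 note: 0% = median of compound wells on plate and 100% = full blocker control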
AHR activator: human AHR activation. P35869. AHR-responsive luciferase reporter cells, luminescence. activation, % at 5 µM. actives 2.5% (n = 320,000). AID 2796; in the data active = activation above about 47%;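 note: 0% = vehicle wells and 100% = reference agonist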
CR mimetic SO: yeast age-related superoxide inhibition as caloric restriction mimetic; S. cerevisiae aged cells, superoxide DHE fluorescence; active compounds read low; superoxide response (% of plate mean), % at 10 µM; actives 0.18% (n = 330,000); AID 2690;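 active = superoxide response under a set limit, about three screen SD below normal, cut at about 65% in these data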;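 note: yeast aged for seven days with compound at 30 °C before DHE staining; 100% = average MFI of all compound-treated wells on the plate with controls excluded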
sPLA2-III inh: Inhibits HGIII-sPLA2 liposome hydrolysis, primary screen; Q9NZ20; inhibition, % at 12.2 µM; QFRET BODIPY PC-A2 liposome hydrolysis, fluorescence; actives 0.56% (n = 370,000);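 active = inhibition above mean plus 3 SD of compounds lying within the high and low control bounds, cut at about 19% in these data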;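 note: 0% = median of test compound wells and 100% = no enzyme DMSO wells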
Target sequence (Q9NZ20 whole entry, looked up): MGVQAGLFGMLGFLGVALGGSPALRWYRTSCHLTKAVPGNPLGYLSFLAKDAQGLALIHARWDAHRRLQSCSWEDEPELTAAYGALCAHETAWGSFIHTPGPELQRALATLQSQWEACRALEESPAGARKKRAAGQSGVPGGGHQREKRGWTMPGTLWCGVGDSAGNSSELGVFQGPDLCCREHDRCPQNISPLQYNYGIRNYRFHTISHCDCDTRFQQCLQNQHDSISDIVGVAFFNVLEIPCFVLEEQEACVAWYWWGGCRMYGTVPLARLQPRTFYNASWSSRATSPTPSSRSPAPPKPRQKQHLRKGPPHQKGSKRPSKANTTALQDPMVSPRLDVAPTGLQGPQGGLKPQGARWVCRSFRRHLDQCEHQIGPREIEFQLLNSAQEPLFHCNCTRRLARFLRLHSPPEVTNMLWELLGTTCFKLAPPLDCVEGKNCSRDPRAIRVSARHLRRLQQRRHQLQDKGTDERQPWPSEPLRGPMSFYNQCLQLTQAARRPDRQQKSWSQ
AHR act cf: confirmation of human aryl hydrocarbon receptor activators | shares compounds with AHR activator | human cells, AHR-responsive luciferase reporter, luminescence | activation, % at 9 µM | actives 87% (n = 2,300) | AID 2845; in the data active = activation above about 49%;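 note: HepG2 hepatoma cells carrying a DRE-driven firefly luciferase reporter; 0% = vehicle wells and 100% = reference agonist wells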
PXR counter: PXR activation, counter-screen for AHR activators; cell-based PXR reporter, luciferase luminescence; activation, % at 11.6 µM; shares compounds with AHR activator; actives 88% (n = 2,300); in the data active = activation above about 11%;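 note: human hepatoma DPX-2 cells expressing full-length human PXR; 0% = DMSO and 100% = reference agonist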
Starred values were filed as active, the others as inactive; i = inactive; . = no result given.

SMILES | HIF act | PLCg1 inh | PLC-beta3 inh | AHR activator | CR mimetic SO | sPLA2-III inh | AHR act cf | PXR counter
Cc1c(C(=O)NCc2ccccc2CN2CCCC2)oc2c(F)cccc12 | . | -2 | -7 | 80* | 112 | -1 | 95* | 39*
Cc1ccnc(SCc2cc(=O)c(OC(=O)c3ccc(C)c([N+](=O)[O-])c3)co2)n1 | . | 2 | 0 | . | . | 12 | . | .
COc1ccccc1-c1nc(-c2ccccn2)no1 | -3 | -3 | 1 | 113* | 102 | 3 | 118* | 6
COc1ccc(CCNC(=S)NC(=O)c2cc(OC)c(OC)c(OC)c2)cc1OC | 0 | 1 | -3 | 11 | 97 | 4 | . | .
Cc1cc(NCCCn2ccnc2)n2c(nc3ccccc32)c1C#N | 0 | -336 | -352 | 104* | 87 | 2 | 79* | 16*
COc1ccc(-c2cc(=O)c3cc(C)ccc3[nH]2)cc1 | 4 | -10 | -12 | 35 | 89 | 5 | . | .
C[C@H]1[C@@H](OC(=O)Nc2cccc(C(F)(F)F)c2)CC[C@@]23CCCN2C(=O)CCC[C@@H]13 | . | 2 | -5 | . | . | 16 | . | .
COc1cc2c(cc1NC(=O)Nc1ccc(C)cc1)oc1ccccc12 | 3 | -5 | -8 | 87* | 95 | -8 | 98* | .
COc1ccccc1-c1sc2cc3c(cc2c1-c1ccc2c(c1)OCO2)OCO3 | . | -3 | -3 | 93* | 96 | 6 | 126* | 162*
COc1cccc(OC)c1C(=O)Nc1sc2c(c1C(N)=O)CCN(Cc1ccccc1)C2 | 0 | -115 | -122 | 129* | 109 | -10 | 85* | 59*
COc1ccc(-c2nn(C)c3sc(C(=O)NCc4ccco4)cc23)cc1OC | 2 | -69 | -85 | 134* | 108 | -1 | 112* | 35*
Cc1ccc2ncccc2c1NC(=S)NC(=O)c1ccccc1 | -1 | 3 | -2 | 86* | 106 | 3 | 126* | 37*
O=C(Nc1ccc(F)cc1)c1oc2ccccc2c1NC(=O)C1CCCC1 | 0 | . | . | 91* | 92 | . | 136* | 36*
CC(C)CNC(=O)OCc1cn(Cc2cccc(F)c2)nn1 | . | 0 | -2 | . | . | 1 | . | .
COc1ccccc1C(CNC(=O)CN1C(=O)NC(C)(c2ccc3ccccc3c2)C1=O)N1CCCC1 (stereo not given) | . | -1 | -8 | . | . | -10 | . | .
Cc1cccc(OCCCCCn2ccnc2)c1C | 0 | 0 | -1 | 22 | 92 | -28 | . | .
CC(C)c1[nH]nc2c1C(c1cccc(C(F)(F)F)c1)N(c1ccccc1)C2=O (stereo not given) | . | 0 | -2 | . | . | 10 | . | .
Cc1ccc(-c2nc3[nH]c(=O)cc(NC(=O)C(C)C)n3n2)cc1 | 0 | -2 | -9 | 3 | 94 | -1 | . | .
Cc1ccc(Nc2nc(N)c([N+](=O)[O-])c(N3CCOCC3)n2)cc1C | 0 | 4 | 4 | 119* | 92 | -5 | 83* | 21*
Cc1cc(C(=O)Nn2c(-c3ccc(Br)cc3)nc3ccccc3c2=O)ccc1[N+](=O)[O-] | 0 | 6 | 6 | 83* | 143 | -27 | 48* | 49*
O=[N+]([O-])c1ccccc1/C=C/C1Nc2cccc3cccc(c23)N1 | . | -1 | -5 | . | . | 7 | . | .
COC(=O)c1sccc1NC(=O)c1ccc(C(C)C)cc1 | 2 | 0 | -12 | 95* | 93 | 2 | 97* | 15*
Cc1cccc(C)c1OCCCn1ccnc1 | -25 | 4 | -4 | 136* | 102 | 0 | 36 | 16*
CCc1ccc(NC(=O)c2sccc2-n2cccc2)cc1 | 1 | 0 | -5 | 102* | 93 | -5 | 141* | 41*
COC(=O)[C@H]1Cc2c([nH]c3ccccc23)[C@H](c2ccccc2)N1 | 0 | -2 | -6 | 19 | 93 | 3 | . | .
CC(=O)Nc1cccc(NC(=O)c2cccc3cccnc23)c1 | 1 | 1 | -10 | 124* | 126 | -1 | 101* | 56*
CC(=O)NC(c1ccco1)c1cc(F)c2cccnc2c1O (stereo not given) | . | -5 | -10 | -3 | 80 | 9 | . | .
